Bioassay records as filed in PubChem BioAssay.
In the library only some 2.4% were active in any assay of this set; here they are far more common.
POLK inh – inhibitors of human DNA polymerase kappa; actives 0.53% (n = 400,000); Q9UBT6; Potency, µM (titrated, usually from 107 µM), most hits filed as inhibitors; purified Pol kappa, fluorescent DNA synthesis assay, 10 min
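Activity was followed as the change in fluorescence between reads at 0 and 10 min after starting the reaction with 50 nM substrate. Beforehand, 10 nM polymerase had been preincubated with compound for 15 min at room temperature.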
POLI inh – DNA polymerase iota (human) inhibition; Pol iota fluorescent replication assay, 10 min; Potency, µM (series often up to 115 µM), usual class: inhibitors; actives 1% (n = 390,000); AID 588590
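Pol iota at 10 nM preincubated 15 min with compounds at room temperature; reaction started with fluorescent substrate, 50 nM final. Fluorescence read kinetically at 0 and 10 min; buffer-only wells as negative control.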
POLB inh – DNA polymerase beta (human) inhibition; actives 1.3% (n = 340,000); Potency, µM (top dose mostly 114 µM), actives largely listed as inhibitors; P06746; Pol beta primer extension/strand displacement, fluorescence kinetic
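Human Pol beta at 10 nM; strand-displacement substrate 50 nM final. Compound exposure 15 min at room temperature before start, reaction 10 min at room temperature.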
Pol eta inh – DNA polymerase eta (human) inhibition; Q9Y253; recombinant Pol eta, fluorescent DNA replication assay; Potency, µM (top dose mostly 114 µM), usual class: inhibitors; actives 1.2% (n = 390,000); AID 588591
Target sequence (Q9Y253 whole entry, looked up): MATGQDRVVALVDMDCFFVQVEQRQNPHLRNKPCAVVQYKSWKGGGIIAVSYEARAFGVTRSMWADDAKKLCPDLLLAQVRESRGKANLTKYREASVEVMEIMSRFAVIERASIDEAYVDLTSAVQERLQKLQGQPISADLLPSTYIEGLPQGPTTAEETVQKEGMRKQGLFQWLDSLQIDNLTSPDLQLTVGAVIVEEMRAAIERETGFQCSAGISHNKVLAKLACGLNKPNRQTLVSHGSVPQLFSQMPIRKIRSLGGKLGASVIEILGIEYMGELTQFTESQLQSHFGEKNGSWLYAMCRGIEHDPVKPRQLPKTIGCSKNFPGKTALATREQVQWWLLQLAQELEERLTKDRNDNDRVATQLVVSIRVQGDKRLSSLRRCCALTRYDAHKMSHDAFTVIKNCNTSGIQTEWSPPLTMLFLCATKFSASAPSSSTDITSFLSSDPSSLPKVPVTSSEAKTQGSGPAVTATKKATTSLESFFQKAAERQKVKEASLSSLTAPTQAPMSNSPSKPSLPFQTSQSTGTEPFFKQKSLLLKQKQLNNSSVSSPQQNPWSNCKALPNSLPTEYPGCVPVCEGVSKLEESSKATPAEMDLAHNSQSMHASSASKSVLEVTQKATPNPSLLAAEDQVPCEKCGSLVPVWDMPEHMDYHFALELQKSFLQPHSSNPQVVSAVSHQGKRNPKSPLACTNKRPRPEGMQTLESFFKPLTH
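Pol eta at 10 nM preincubated with compounds 15 min at room temperature; reaction started with fluorescent substrate (50 nM final) and read kinetically at 0 and 10 min.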
WRN helicase inh – blocks human WRN helicase | actives 0.46% (n = 360,000) | WRN helicase unwinding, fluorescent forked duplex, kinetic | Potency, µM (top dose mostly 114 µM), usual class: inhibitors | Q14191; note: nearly all actives have a fitted effect of over 55% in size
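Kinetic fluorescence helicase assay: unwinding of a quenched forked DNA duplex (100 nM final) with 2 mM ATP final raises red fluorescence (525/598 nm). Compounds sat 15 min at room temperature with 20 nM WRN beforehand.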
FEN1 inh – inhibitors of human flap endonuclease 1; actives 0.35% (n = 390,000); Potency, µM (highest dose often 114 µM), hits mostly inhibitors; Recombinant FEN1 flap cleavage, fluorescence, 15 min; note: nearly all actives have a fitted effect of over 65% in size
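FEN1 at 10 nM, compound pretreatment for 15 min (room temperature), 50 nM final substrate to initiate; endpoint reads at 0 and 15 min; DMSO-only plates used as vehicle background.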
Numbers stand for hits; n = inactive; u = inconclusive; x = no result given; [ ] = another dose, or the depositor's remark. Calls come from the whole dose curve; as a rule, active = well fitted curve in the direction sought with a large enough effect; inconclusive = small, poorly fitted or top-dose-only effect, or another doubt; inactive = no such curve, though single readings can be large; an effect the other way counts as inactive or inconclusive.

SMILES	POLK inh	POLI inh	POLB inh	Pol eta inh	WRN helicase inh	FEN1 inh
Cc1c(C(=O)O)c(O)cc2c1C(=O)c1c(O)c([C@H]3O[C@H](CO)[C@@H](O)[C@H](O)[C@H]3O)c(O)c(O)c1C2=O	3.2µM	79µM	x	x	x	50µM
CC1CN(c2ccccc2)C(=O)CS1 (configuration not stated)	n	u	45µM	20µM	n	n
CCOCCCNCc1ccc(OC)cc1	n	n	n	n	n	n
CC(=O)Nc1cccc(OCC(=O)Nc2sccc2C(N)=O)c1	n	50.1µM	n	u	n[11.6 µM]	n
Cc1ccc2c(Sc3ccccc3)c(C(=O)NCc3ccccc3F)[nH]c2c1	n	n	n	n	x	n
Cc1ccccc1OCC(=O)OCC(=O)NCc1ccco1	n	n	x	n	n	n
COCCNc1ccnc(-c2ccccc2CN(C)C)n1	n	x	x	x	x	x
Cc1ccc(/C=[N+](\[O-])c2ccc(N(C)C)cc2)c2nsnc12	n	50µM	u	n	n[11.6 µM]	u
CCN(c1ccccc1)S(=O)(=O)c1ccc2[nH]cc(C(=O)NCCOC)c(=O)c2c1	n	n	n	u	n	n
COc1ccc(NC(=O)CCc2c(C)nc3nc(CNC(=O)OC(C)(C)C)nn3c2C)cc1OC	n	n	n	n	x	n
Cc1nn(C)c2c1c(-c1ccccc1)cc(=O)n2Cc1ccccc1Cl	n	n	n	n	x	n
c1ccc(Oc2nc(N3CCOCC3)nc(N3CCOCC3)n2)cc1	n	n	89µM	n	n	n
COc1cc(/C=N/NC(=O)COc2ccc([N+](=O)[O-])cc2)ccc1OCC(=O)N1CCOCC1	n	n	18µM	n	n	n
COc1cccc(/C=N/n2c(-c3n[nH]c4c3CCC4)n[nH]c2=S)c1O	n	n	n	n	n	n
Cn1c(=O)c(-c2ccc(Cl)cc2)nc2cnc(N3CCOCC3)nc21	n	x	x	x	x	x
CC(=O)Nc1ccc(S(=O)(=O)O)c2cc(S(=O)(=O)O)c(N=Nc3ccc(N=Nc4ccc(S(=O)(=O)O)cc4)c4ccc(S(=O)(=O)O)cc34)c(O)c12	1.4µM	3.2µM	x	x	x	1.3µM
Cc1[nH]n(-c2ccccc2)c(=O)c1C=Nc1ccc(S(=O)(=O)N=C(N)N)cc1	n	50.1µM	n	u	n[11.6 µM]	n
CC[N+](C)(C)c1ccc(/C=C/c2ccnc3ccccc23)cc1	u	79µM	x	x	x	40µM
Cc1ccc(C)c(NC(=O)CCc2c(C)nn(-c3ccc(N4CCCC4)nn3)c2C)c1	n	n	n	n	x	n
Cc1ccc(NC(=O)Nc2cn(C)c(=O)c3ccccc23)c(Cl)c1	n	71µM	u	n	x	n
CC(=O)Nc1nonc1-c1nc2ccccc2n1N(C(C)=O)C(C)=O	n	u	35µM	u	n	n
O=c1cc(-c2ccc(O)cc2)oc2c(C3OCC(O)C(O)C3O)c(O)c(C3OC(CO)C(O)C(O)C3O)c(O)c12 (configuration not stated)	50.1µM	u	17.8µM	7.94µM	n	u
COc1ccc(OC)c(CCNC(=O)Cn2ccc3cc(S(=O)(=O)N4CCCCC4)ccc32)c1	n	n	n	n	x	n
Cc1cccc(C)c1NC(=O)CS(=O)CC(=O)Nc1ccc(F)cc1F (configuration not stated)	n	n	n	n	n	n
O=c1c2sc3ccccc3c2n(Cc2ccc(F)cc2)c(=O)n1Cc1ccccc1	n	n	n	n	x	n
SMILES	POLK inh	POLI inh	POLB inh	Pol eta inh	WRN helicase inh	FEN1 inh
Cc1ccc(OCCCCn2nnc3sc4c(c3c2=O)CCCC4)cc1	n	n	n	x	x	n
O=C(c1ccccc1)N1CCc2cc(CNS(=O)(=O)c3ccc(Cl)s3)ccc21	n	n	n	n	x	n
Cc1nnc(N/N=C/c2ccc(-c3ccccc3F)o2)n1N	n	3.5µM	u	n	n[11.6 µM]	n
Cc1ccc(Cl)cc1NC(=O)Cn1c(=O)n(CCC(=O)NCc2ccc3c(c2)OCO3)c(=O)c2sccc21	n	n	14µM	n	x	n
N#C/C(=C\c1ccc(OCc2ccc(C(=O)O)cc2)cc1)C(=O)N1CCOCC1	n	u	n	28.2µM	n	n
CCOc1ccccc1N1CC(C(=O)N(CC)C2CCS(=O)(=O)C2)CC1=O (configuration not stated)	n	u	x	50.1µM	n[11.6 µM]	n
Cc1ccc2[nH]c3nc(N/N=C/c4cccc(O)c4)nnc3c2c1	n	u	5µM	n	n	n
CCC(CO)[n+]1c(C)cc(/C=C2\Sc3ccccc3N2Cc2ccccc2)cc1C (configuration not stated)	n	n	u	u	u	50.1µM
Cc1ccc(NC(=O)C(=O)NCC(c2cccnc2)N2CCc3ccccc3C2)cc1 (configuration not stated)	n	n	n	n	x	n
O=c1[nH]c(Nc2ccccn2)cc2ccccc12	n	u	x	u	n	n
Cc1cc2nc(-c3ccc(SCC(=O)Nc4ccc5c(c4)OCCO5)nc3)[nH]c2cc1C	n	u	u	n	n	n
CC(C)CCOc1ccc(C(CC(N)=O)C(=O)O)cc1 (configuration not stated)	n	n	n	n	n	n
CCC(C)NC(=O)c1ccc2nc(-c3cccs3)c(-c3cccs3)nc2c1 (configuration not stated)	n	u	x	x	x	n
O=C(N/N=C\C=C\c1ccco1)c1cc(-c2ccc3ccccc3c2)n[nH]1	79µM	32µM	16µM	50µM	n[11.6 µM]	u
CN(Cc1ccccc1C#N)S(=O)(=O)c1cccs1	n	n	n	n	n	n
COc1ccc(CCC(=O)NCc2ccco2)cc1	u	n	40µM	20µM	u	n
O=C(c1ccc(COc2ccc(F)cc2)o1)n1cc(Br)cn1	n	u	22.4µM	79.4µM	u	n
COc1cc(C)ccc1OCCOc1cc(C)ccc1Cl	n	n	13µM	n	n	n
CCOc1ccc(C(=O)c2ccc(OC)c(O)c2O)cc1	13µM	x	x	x	x	x
O=C(N/N=C/c1ccncc1)c1cc2c(ccc3ccccc32)o1	n	n	n	u	n	n
O=C(Cc1cccs1)N/N=C\c1ccc([N+](=O)[O-])s1	n	n	n	n	n	u
Cc1cc(C)cc(OCC(=O)Nc2ccc(-n3cnnn3)cc2)c1	n	32µM	x	n	n	n
c1coc(-c2nn3c(-c4ccco4)nnc3s2)c1	u	u	28.2µM	u	u	n
CCOC(=O)CN1C(=O)S/C(=C\c2ccc(-c3cccc(C(=O)O)c3C)o2)C1=O	n	u	x	u	n[11.6 µM]	n
COc1ccccc1N1CCN(C(=O)c2ccc(C(C)(C)C)cc2)CC1	n	u	u	n	50µM	n
